Data published in the supplement of paper PMC10849652.
Targets with a hit are over-represented here; the source holds about 8,800 in all. About 0.5% of all pairs of compound and target were hits. A number with no mark means an inactive call.

Legend:
Experiment in all cases: log2 fold change, soluble protein after heating vs DMSO (PISA); higher = thermal stabilisation; K562 lysate, 10 uM; active = over 0.2 and 3.5 SD of the protein, either way, in both replicates (recomputed)
ibrutinib = compound: C=CC(=O)N1CCC[C@@H](n2nc(-c3ccc(Oc4ccccc4)cc3)c3c(N)ncnc32)C1 [ibrutinib]
Outline: (§1)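 To prepare the extract, K562 pellets were dounce-homogenised in PBS pH 7.4 with 1 mM MgCl2, giving crude material at 1 mg/mL protein. This was treated with 10 μM compound for 30 min, then heated in aliquots for 3 min over 48°C-58°C before pooling and addition of NP-40 to 0.5% at 4°C. Centrifugation at 21,000xg for 90 min left soluble protein in the supernatant, which TMTpro 16plex LC-MS/MS quantified with equalised channel sums. Results are log-two fold changes in thermal stability compared with solvent controls, from duplicates.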

[1] = compound: CC(=O)c1cnc2ccc(-c3cc(Cl)c(O)c(Cl)c3)nc2c1N[C@H]1CC[C@H](CN(C)C)CC1
Outline: as §1

ralimetinib = compound: CC(C)(C)Cn1c(N)nc2ccc(-c3[nH]c(C(C)(C)C)nc3-c3ccc(F)cc3)nc21 [ralimetinib]
Outline: as §1

[2] = compound: CC(C)(O)CC(=O)NCCn1ccc2ncnc(Nc3ccc(Oc4cccc(C(F)(F)F)c4)c(Cl)c3)c21
Outline: as §1

[3] = compound: CC(C)C1=C2N=C(C=C(N2N=C1)NCC3=CC=CC=C3)NCCCCCCN
Outline: as §1

[4] = compound: CC1=C(C(CC(=O)N1)C2=CC=C(C=C2)C(F)(F)F)C(=O)NC3=C(C=C4C(=C3)C=NN4)F
Outline: as §1

[5] = compound: CC1=C(C2=C(C=C1)C(=O)C3=CC=CC=C3N2CCCN)C
Outline: as §1

[6] = compound: CC1=C(C=C(C=C1)NC(=O)C2=CC(=CC=C2)N(C)C)NC(=O)C3=CC=C(C=C3)O
Outline: as §1

[7] = compound: CC1=CC=C(C=C1)SC2=C3C=C(SC3=CN=C2)C(=O)N
Outline: as §1

[8] = compound: CC1=C(C=C(C=C1)NC(=O)C2=CC(=CC=C2)C(C)(C)C#N)NC3=CC4=C(C=C3)N=CN(C4=O)C
Outline: as §1

Sequence of UniProt Q6P4H8 (Q6P4H8 whole entry, looked up): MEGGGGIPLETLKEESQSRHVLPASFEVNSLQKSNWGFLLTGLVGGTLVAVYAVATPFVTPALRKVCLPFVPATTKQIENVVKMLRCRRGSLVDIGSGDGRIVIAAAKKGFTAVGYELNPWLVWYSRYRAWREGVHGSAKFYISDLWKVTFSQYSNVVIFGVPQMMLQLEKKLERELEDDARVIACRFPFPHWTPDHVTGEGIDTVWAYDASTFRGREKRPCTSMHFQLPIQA
Sequence of UniProt Q53HL2 (Q53HL2 whole entry, looked up): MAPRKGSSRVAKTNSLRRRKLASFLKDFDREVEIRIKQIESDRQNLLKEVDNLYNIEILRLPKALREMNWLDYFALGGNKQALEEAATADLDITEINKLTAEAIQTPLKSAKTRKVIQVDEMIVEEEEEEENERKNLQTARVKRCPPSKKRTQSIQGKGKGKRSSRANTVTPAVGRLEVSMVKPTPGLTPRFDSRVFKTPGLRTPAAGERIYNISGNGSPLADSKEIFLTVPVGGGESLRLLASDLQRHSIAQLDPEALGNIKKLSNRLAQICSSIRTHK
Sequence of UniProt Q9BRD0 (Q9BRD0 whole entry, looked up): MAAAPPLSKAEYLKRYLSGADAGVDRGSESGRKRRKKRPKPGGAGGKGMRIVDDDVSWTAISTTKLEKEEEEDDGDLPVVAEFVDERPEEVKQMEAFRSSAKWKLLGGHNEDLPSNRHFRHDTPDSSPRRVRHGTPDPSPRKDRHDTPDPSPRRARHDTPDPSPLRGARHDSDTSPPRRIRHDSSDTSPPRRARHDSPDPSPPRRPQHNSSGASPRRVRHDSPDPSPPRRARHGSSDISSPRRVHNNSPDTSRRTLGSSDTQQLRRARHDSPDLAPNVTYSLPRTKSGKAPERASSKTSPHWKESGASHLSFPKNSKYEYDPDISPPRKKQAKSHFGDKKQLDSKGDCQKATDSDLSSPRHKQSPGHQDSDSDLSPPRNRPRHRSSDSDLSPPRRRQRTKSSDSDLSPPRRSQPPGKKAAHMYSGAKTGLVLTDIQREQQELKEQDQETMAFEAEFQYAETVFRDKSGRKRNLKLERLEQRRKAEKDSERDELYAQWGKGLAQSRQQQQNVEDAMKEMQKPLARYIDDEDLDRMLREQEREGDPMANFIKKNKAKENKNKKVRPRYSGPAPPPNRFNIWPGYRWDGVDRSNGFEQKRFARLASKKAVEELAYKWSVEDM
Sequence of UniProt O94986 (O94986 whole entry, looked up): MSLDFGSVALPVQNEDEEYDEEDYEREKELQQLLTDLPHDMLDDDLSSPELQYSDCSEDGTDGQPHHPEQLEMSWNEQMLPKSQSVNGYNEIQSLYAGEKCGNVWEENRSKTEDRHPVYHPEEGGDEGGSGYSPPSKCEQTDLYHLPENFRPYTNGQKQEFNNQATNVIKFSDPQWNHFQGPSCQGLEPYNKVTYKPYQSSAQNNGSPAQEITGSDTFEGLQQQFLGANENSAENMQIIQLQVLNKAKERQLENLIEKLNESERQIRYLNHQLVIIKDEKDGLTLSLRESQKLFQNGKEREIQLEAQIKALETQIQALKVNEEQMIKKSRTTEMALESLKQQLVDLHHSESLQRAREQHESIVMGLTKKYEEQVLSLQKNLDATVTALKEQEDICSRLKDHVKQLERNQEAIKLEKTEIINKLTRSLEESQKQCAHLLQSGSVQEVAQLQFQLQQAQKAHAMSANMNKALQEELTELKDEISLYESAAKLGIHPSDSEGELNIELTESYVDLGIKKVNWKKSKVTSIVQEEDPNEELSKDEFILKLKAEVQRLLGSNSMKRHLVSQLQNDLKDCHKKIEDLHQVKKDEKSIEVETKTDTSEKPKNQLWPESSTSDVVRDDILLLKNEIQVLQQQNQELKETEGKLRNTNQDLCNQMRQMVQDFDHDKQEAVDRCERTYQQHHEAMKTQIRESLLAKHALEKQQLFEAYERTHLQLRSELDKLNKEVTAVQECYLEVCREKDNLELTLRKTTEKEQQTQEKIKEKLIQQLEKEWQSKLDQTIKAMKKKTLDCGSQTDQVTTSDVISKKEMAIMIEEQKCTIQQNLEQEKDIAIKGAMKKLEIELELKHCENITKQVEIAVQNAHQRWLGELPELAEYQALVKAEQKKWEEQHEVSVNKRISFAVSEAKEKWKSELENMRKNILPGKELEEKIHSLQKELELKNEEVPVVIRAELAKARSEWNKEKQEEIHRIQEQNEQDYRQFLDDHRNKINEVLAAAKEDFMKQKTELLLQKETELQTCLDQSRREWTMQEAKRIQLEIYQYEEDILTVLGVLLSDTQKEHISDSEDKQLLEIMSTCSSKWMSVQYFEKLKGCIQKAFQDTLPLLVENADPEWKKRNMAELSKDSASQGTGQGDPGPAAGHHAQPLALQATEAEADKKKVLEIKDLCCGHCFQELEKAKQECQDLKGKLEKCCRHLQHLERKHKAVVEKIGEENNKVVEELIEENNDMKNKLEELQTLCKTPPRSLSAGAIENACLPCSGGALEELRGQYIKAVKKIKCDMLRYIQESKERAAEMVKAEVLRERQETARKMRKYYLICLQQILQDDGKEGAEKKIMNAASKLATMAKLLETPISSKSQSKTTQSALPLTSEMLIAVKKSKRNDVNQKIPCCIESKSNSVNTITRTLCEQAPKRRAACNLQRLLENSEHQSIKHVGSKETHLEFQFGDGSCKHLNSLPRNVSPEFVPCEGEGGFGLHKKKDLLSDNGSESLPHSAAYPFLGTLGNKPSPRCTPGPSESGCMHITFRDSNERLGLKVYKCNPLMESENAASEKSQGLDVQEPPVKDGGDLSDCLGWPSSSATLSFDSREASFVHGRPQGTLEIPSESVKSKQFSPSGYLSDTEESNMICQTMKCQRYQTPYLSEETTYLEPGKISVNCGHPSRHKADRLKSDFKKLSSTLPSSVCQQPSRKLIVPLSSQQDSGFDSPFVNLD
Sequence of UniProt Q8IYX8 (Q8IYX8 whole entry, looked up): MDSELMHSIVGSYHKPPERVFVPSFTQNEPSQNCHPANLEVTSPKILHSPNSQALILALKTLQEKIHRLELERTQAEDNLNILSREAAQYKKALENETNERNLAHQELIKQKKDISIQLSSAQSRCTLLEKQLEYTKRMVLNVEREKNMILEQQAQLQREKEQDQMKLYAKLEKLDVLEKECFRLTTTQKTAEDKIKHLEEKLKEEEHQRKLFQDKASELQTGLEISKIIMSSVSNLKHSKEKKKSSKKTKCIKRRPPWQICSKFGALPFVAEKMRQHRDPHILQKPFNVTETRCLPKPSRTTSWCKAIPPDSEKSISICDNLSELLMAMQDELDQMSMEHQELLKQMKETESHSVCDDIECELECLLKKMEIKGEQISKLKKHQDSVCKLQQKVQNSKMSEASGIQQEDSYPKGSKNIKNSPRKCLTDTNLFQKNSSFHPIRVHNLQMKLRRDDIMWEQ
Sequence of UniProt Q5H9F3 (Q5H9F3 whole entry, looked up): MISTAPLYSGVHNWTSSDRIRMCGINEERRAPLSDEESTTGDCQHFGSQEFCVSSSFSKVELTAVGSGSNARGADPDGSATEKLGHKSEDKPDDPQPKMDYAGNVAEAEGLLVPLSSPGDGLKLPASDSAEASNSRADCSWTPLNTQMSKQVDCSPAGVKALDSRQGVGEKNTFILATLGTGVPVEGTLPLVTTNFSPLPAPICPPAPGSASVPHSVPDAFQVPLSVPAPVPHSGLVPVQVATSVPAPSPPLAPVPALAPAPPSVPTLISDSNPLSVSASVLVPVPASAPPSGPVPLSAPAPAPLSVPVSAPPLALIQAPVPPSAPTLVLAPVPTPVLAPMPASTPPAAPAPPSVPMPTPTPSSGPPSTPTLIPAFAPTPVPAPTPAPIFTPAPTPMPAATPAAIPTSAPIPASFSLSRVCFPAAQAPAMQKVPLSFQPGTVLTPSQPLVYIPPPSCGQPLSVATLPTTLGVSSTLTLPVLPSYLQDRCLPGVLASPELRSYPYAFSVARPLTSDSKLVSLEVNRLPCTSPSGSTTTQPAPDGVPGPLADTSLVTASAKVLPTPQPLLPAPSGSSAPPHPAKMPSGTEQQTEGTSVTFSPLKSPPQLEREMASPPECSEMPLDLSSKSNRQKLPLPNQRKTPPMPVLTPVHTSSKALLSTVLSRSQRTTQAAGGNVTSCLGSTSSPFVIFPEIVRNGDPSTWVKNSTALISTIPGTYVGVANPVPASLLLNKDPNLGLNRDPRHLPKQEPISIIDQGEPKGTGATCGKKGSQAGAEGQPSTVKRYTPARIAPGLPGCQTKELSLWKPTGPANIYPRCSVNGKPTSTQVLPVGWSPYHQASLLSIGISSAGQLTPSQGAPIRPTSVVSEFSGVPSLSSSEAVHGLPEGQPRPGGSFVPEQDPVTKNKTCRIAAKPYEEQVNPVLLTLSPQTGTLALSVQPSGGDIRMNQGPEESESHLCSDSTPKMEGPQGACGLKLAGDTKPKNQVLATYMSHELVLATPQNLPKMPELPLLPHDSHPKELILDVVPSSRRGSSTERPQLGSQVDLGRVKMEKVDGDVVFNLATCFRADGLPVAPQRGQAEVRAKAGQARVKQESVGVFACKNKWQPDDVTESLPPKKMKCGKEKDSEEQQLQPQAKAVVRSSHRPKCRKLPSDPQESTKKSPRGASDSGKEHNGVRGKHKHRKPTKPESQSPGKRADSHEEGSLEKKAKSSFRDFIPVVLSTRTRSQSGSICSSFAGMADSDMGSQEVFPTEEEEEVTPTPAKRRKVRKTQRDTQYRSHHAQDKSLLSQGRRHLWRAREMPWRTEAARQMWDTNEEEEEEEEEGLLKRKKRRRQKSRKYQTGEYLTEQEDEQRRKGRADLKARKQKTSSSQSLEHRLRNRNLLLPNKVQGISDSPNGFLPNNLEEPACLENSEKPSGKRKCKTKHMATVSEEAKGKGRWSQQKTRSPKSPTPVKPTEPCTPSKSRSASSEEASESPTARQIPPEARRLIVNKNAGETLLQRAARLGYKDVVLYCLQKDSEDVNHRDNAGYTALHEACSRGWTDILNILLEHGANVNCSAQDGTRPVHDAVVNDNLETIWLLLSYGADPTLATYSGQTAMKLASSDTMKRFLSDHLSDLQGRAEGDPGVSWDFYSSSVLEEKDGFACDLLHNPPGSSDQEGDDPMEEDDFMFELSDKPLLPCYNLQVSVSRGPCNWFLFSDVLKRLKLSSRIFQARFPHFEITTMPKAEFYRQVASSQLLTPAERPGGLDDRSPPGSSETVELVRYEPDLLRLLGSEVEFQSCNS

Target | log2 fold change (ibrutinib) | log2 fold change [1] | log2 fold change (ralimetinib) | log2 fold change [2] | log2 fold change [3] | log2 fold change [4] | log2 fold change [5] | log2 fold change [6] | log2 fold change [7] | log2 fold change [8]
C18orf25 isoform 2 (UniProt Q96B23) | 0.126 | 0.1 | -0.065 | -0.027 | -0.013 | -0.088 | 0.015 | -0.017 | -0.076 | –
CASP3 (UniProt P42574) | 0.028 | -0.004 | 0.009 | 0.012 | -0.048 | -0.047 | -0.026 | -0.02 | -0.01 | 0.025
CHCHD7 isoform 4 (UniProt Q9BUK0) | -0.109 | 0.008 | -0.038 | -0.014 | – | 0.116 | 0.002 | 0.024 | -0.061 | -0.025
BCL2L12 (UniProt Q9HB09) | -0.26 | -0.084 | 0.073 | -0.024 | 0.057 | 0 | -0.021 | -0.024 | 0.099 | 0.028
C1orf131 isoform 5 (UniProt Q8NDD1) | – | 0.041 | 0.06 | -0.056 | 0.028 | -0.016 | -0.071 | 0.025 | -0.043 | 0.08
CDKL5 (UniProt O76039) | – | 0.088 | – | – | – | – | -0.351 | – | -0.019 | 0.111
BCORL1 isoform 3 (UniProt Q5H9F3) | – | – | -0.07 | 0.075 | 0.074 | – | 0.001 | -0.01 | – | -0.321
C8orf88 (UniProt P0DMB2) | -0.004 | – | 0.06 | 0.047 | -0.05 | – | 0.006 | 0.022 | – | 0.052
CCND3 (UniProt P30281) | 0.122 | – | 0.039 | 0 | 0.032 | -0.104 | -0.063 | -0.067 | – | -0.021
CAD (UniProt H7BZB3) | – | – | – | – | -0.073 | – | – | – | – | –
CHD9 (UniProt Q3L8U1) | – | – | -0.117 | -0.147 | -0.074 | 0.212 | 0.038 | -0.023 | – | -0.031
BUD13 (UniProt Q9BRD0) | 0.07 | – | 0.033 | 0.034 | -0.051 | -0.051 | -0.219 | -0.013 | – | 0.013
ATPSCKMT (UniProt Q6P4H8) | -0.042 | – | -0.15 | 0.088 | – | – | 0.019 | -0.001 | – | -0.015
CDK5RAP1 (UniProt Q96SZ6) | -0.369 | – | -0.018 | -0.062 | 0.122 | -0.002 | -0.027 | 0.045 | – | -0.001
CEP152 (UniProt O94986) | -0.077 | – | 0.144 | -0.092 | -0.062 | -0.04 | -0.071 | -0.067 | – | 0.095
ATXN2 (UniProt F8WB06) | – | – | – | – | – | – | 0.187 | – | – | –
CASC1 (UniProt Q6TDU7) | 0.24 | – | 0.078 | -0.093 | – | – | – | 0.097 | – | –
ATG10 (UniProt Q9H0Y0) | 0.057 | – | 0.001 | -0.013 | -0.062 | -0.132 | 0.063 | 0.012 | – | 0.053
CDC25A (UniProt P30304) | – | -0.009 | 0.014 | -0.044 | 0.019 | -0.017 | 0.012 | 0.015 | 0.002 | 0.087
CDK17 isoform 2 (UniProt Q00537) | -0.029 | – | -0.019 | -0.003 | -0.037 | -0.162 | -0.08 | 0.057 | – | 0.029
B3GALT6 (UniProt Q96L58) | -0.025 | – | 0.065 | 0.23 | -0.025 | – | -0.112 | -0.046 | – | -0.168
CEBPZOS (UniProt A8MTT3) | – | 0.02 | 0.035 | 0.022 | -0.047 | -0.054 | 0.04 | -0.032 | 0.012 | 0.112

Target | log2 fold change (ibrutinib) | log2 fold change [1] | log2 fold change (ralimetinib) | log2 fold change [2] | log2 fold change [3] | log2 fold change [4] | log2 fold change [5] | log2 fold change [6] | log2 fold change [7] | log2 fold change [8]
BAHCC1 (UniProt Q9P281) | – | -0.045 | – | – | -0.018 | -0.114 | -0.008 | – | 0.074 | 0.013
BBS7 (UniProt Q8IWZ6) | – | – | 0.047 | 0.015 | -0.021 | 0.077 | 0.182 | -0.013 | – | 0.181
CENPV (UniProt Q7Z7K6) | 0.036 | – | 0.352 | -0.235 | – | 0.182 | – | -0.13 | – | 0.121
CEP57L1 (UniProt Q8IYX8) | -0.039 | – | 0.171 | -0.272 | -0.049 | 0.11 | -0.191 | -0.044 | – | -0.037
ATG4D (UniProt Q86TL0) | -0.086 | – | 0.049 | 0.074 | – | – | 0.319 | -0.052 | – | -0.096
AVEN (UniProt Q9NQS1) | -0.03 | – | -0.061 | -0.079 | 0.055 | 0.009 | 0.027 | -0.08 | – | 0.1
CEP128 (UniProt Q6ZU80) | 0.166 | – | -0.06 | -0.001 | – | – | 0.078 | -0.03 | – | –
CCAR2 (UniProt G3V119) | – | 0.017 | – | – | – | – | – | – | -0.047 | –
CAPNS1 (UniProt K7ES78) | – | 0.028 | 0.061 | -0.196 | -0.101 | – | 0.025 | -0.105 | -0.075 | 0.148
CDAN1 (UniProt H3BPZ6) | – | – | – | – | – | – | – | – | – | -0.172
C3AR1 (UniProt Q16581) | 0.018 | – | – | – | – | 0.001 | – | – | – | -0.074
CDCA8 (UniProt Q53HL2) | 0.047 | – | – | – | -0.082 | 0.038 | 0.011 | – | – | –
CACUL1 (UniProt Q86Y37) | – | 0.164 | -0.023 | 0.073 | 0.027 | – | -0.165 | 0.115 | -0.09 | -0.126
BTK isoform 2 (UniProt Q06187) | – | 0.012 | 0.014 | 0.02 | -0.01 | 0.005 | -0.032 | 0.042 | -0.011 | 0.055
CD80 (UniProt P33681) | – | 0.034 | 0.207 | -0.051 | -0.136 | 0.106 | -0.084 | -0.119 | 0.014 | 0.043
BMT2 (UniProt Q1RMZ1) | – | – | – | – | – | 0.586 | – | – | – | –
CANX (UniProt D6RHJ3) | – | -0.013 | – | – | – | 0.021 | – | – | -0.008 | –
CCP110 (UniProt O43303) | -0.008 | – | 0.082 | 0.001 | 0.054 | – | -0.186 | 0.113 | – | 0.01
CDC14A isoform 2 (UniProt Q9UNH5) | – | 0.107 | -0.336 | -0.135 | – | -0.04 | – | 0.219 | 0.006 | 0.145
CCDC130 (UniProt P13994) | -0.232 | – | 0.181 | 0.077 | -0.112 | – | – | 0.072 | – | 0.252
CHD4, A0A2R8Y521 | – | -0.049 | -0.175 | -0.011 | – | -0.19 | 0.191 | 0.228 | 0.314 | –
BRAF (UniProt P15056) | 0.29 | – | 0.008 | – | 0.032 | 0.004 | -0.111 | – | -0.021 | 0.65 (active)
